Assay results from PubChem BioAssay AID1159580 (chemical genetic matrix, 2015).
Where “and” joins values, the source holds several entries; their conditions need not be identical. Identical values can stand only once. Out of some 5,500 compounds screened, about 2,000 (36%) were called active. Another 18% or so got no clear call; they are omitted. Cut-off read from the data, not from the text of the source: active = normalized growth mostly below about 0.91 (no sharp cut-off); inconclusive = no clear call, values can overlap the other calls; inactive = mostly above about 0.92. The list shows a part of the results.

Assay: chemical genetic growth profiling, strain panel (AID 1159580);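 note: tested at 20 µM; growth read once vehicle control cultures reached saturation at 30 °C; 1 = growth at the plate median or of vehicle wells; lower values mean less growth of the strain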
Settings: S. cerevisiae deletion strains, growth OD

Measured: normalized growth

C[C@H]1[C@H](C)CC[C@]2(CO)CC[C@]3(C)C(=CCC4[C@@]5(C)CC[C@H](O)C(C)(C)C5CC[C@]43C)[C@H]12 (some centres not stated)
inactive: locus YAL021C, strain ccr4, hits give low values 1.02 | locus YAL026C, strain drs2, hits give low values 0.981 | locus YAL030W, strain snc1, hits give low values 0.997 | locus YBL061C, strain skt5, hits give low values 0.994 | locus YBR009C, strain hhf1, hits give low values 1.01 | locus YBR021W, strain FUR4, hits give low values 1.01 | locus YBR023C, strain chs3, hits give low values 0.995 | locus YBR171W, strain sec66, hits give low values 0.989 | locus YBR229C, strain ROT2, hits give low values 1.02 | locus YBR231C, strain swc5, hits give low values 0.996 | locus YBR279W, strain paf1, hits give low values 0.991 | locus YCL011C, strain gbp2, hits give low values 0.994 | locus YCL016C, strain dcc1, hits give low values 1.01 | locus YCL029C, strain bik1, hits give low values 1.06 | locus YCL061C, strain MRC1, hits give low values 1 | locus YCL069W, strain vba3, hits give low values 0.998 | locus YCR088W, strain abp1, hits give low values 0.995 | locus YDL005C, strain med2, hits give low values 0.986 | locus YDL035C, strain GPR1, hits give low values 0.994 | locus YDL040C, strain nat1, hits give low values 0.996 | locus YDL074C, strain BRE1, hits give low values 1.03 | locus YDL101C, strain DUN1, hits give low values 1.02 | locus YDL134C, strain PPH21, hits give low values 0.999 | locus YDL185W, strain tfp1, hits give low values 1.03 | locus YDL192W, strain arf1, hits give low values 1.04 | locus YDR001C, strain nth1, hits give low values 1 | locus YDR069C, strain doa4, hits give low values 0.988 | locus YDR101C, strain arx1, hits give low values 1.01 | locus YDR137W, strain rgp1, hits give low values 0.996 | locus YDR159W, strain sac3, hits give low values 1.01 | locus YDR162C, strain NBP2, hits give low values 1.01 | locus YDR195W, strain ref2 0.992 | locus YDR297W, strain sur2, hits give low values 1.01 | locus YDR318W, strain mcm21, hits give low values 1.02 | locus YDR334W, strain swr1, hits give low values 0.992 | locus YDR335W, strain msn5, hits give low values 0.999 | locus YDR388W, hits give low values 1.02 | locus YDR392W, strain spt3, hits give low values 1.03 | locus YDR502C, strain sam2, hits give low values 0.998 | locus YEL003W, strain gim4, hits give low values 1 | locus YEL037C, strain rad23, hits give low values 0.981 | locus YEL061C, strain CIN8 (second series), hits give low values 0.972 | locus YEL061C, strain CIN8, hits give low values 1.01 | locus YER015W, strain faa2, hits give low values 1 | locus YER016W, strain bim1, hits give low values 0.988 | locus YER110C, hits give low values 1.03 | locus YER111C, strain swi4, hits give low values 1.01 | locus YER155C, strain BEM2 (second series), hits give low values 0.995 | locus YER155C, strain BEM2, hits give low values 1.02 | locus YER167W, strain BCK2, hits give low values 0.994 | locus YFR010W, strain ubp6, hits give low values 0.987 | locus YGL078C, strain dbp3, hits give low values 1.01 | locus YGL086W, strain mad1, hits give low values 1.01 | locus YGL167C, strain pmr1, hits give low values 0.996 | locus YGL173C, strain kem1, hits give low values 1 | locus YGL227W, strain vid30, hits give low values 0.999 | locus YGL240W, strain doc1, hits give low values 0.975 | locus YGL248W, strain PDE1, hits give low values 1.01 | locus YGL253W, strain hxk2, hits give low values 0.995 | locus YGR135W, strain pre9, hits give low values 1.01 | locus YGR252W, strain gcn5, hits give low values 1.02 | locus YHR013C, strain ard1, hits give low values 0.982 | locus YHR027C, strain rpn1, hits give low values 1 | locus YHR030C, strain SLT2, hits give low values 1.01 and 1.03 | locus YHR079C, strain IRE1 (second series), hits give low values 1.02 | locus YHR079C, strain IRE1, hits give low values 1.04 | locus YHR094C, strain hxt1, hits give low values 1.03 | locus YHR129C, strain ARP1, hits give low values 1.02 | locus YHR142W, strain chs7, hits give low values 1.01 | locus YHR200W, strain rpn10, hits give low values 1.01 | locus YIL066C, strain RNR3, hits give low values 1.01 | locus YIL073C, strain SPO22, hits give low values 1.05 | locus YIL125W, strain kgd1, hits give low values 1.03 | locus YIR030C, strain dcg1, hits give low values 1.02 | locus YJL092W, strain hpr5, hits give low values 0.995 | locus YJL095W, strain BCK1 (second series), hits give low values 1.01 | locus YJL095W, strain BCK1, hits give low values 1.02 and 0.984 | locus YJL115W, strain asf1, hits give low values 0.991 | locus YJL129C, strain trk1, hits give low values 1 | locus YJL134W, strain LCB3, hits give low values 1.01 | locus YJL154C, strain vps35, hits give low values 0.986 | locus YJL164C, strain tpk1, hits give low values 1.01 | locus YJL166W, strain qcr8, hits give low values 0.994 | locus YJL168C, strain set2, hits give low values 1.02 | locus YJL187C, strain SWE1 (second series), hits give low values 1.02 | locus YJR043C, strain POL32, hits give low values 1 | locus YJR066W, strain TOR1, hits give low values 0.997
